# PubChem BioAssay AID2778 (National Center for Advancing Translational Sciences (NCATS), 2010)
# Inconclusive results are not listed. Where a call stands in place of a potency, no number is given. The source made the active and inactive calls. Calls follow the shape of the dose curve; as a rule, active = well fitted inhibition curve with a large enough effect; inconclusive = small, poorly fitted or top-dose-only effect, or effect the other way; inactive = flat fitted curve, though single readings scatter. Positions of bridges follow the written chain, without caps; N, C: chain ends. Non-standard residues stand in square brackets, D forms with d. Residues, ends and D or L forms follow the SMILES beside them. ξ: configuration not given here. *: point of attachment. ξDab(CH2SO3H) = NC(CCNCS(=O)(=O)O)C(=O)O; Heptanoyl(6-Me) = CC(C)CCCCC(=O)*; Dab = NCC[CH](N)C(=O)O
# Target: Menin (Homo sapiens) (UniProt O00255)
# Assay: Confirmation of Inhibitors Targeting the Menin-MLL Interaction in MLL Related Leukemias: Confirmation in an HTRF (commercial TR-FRET) Assay using His-tagged menin and biotin-labeled MLL peptide
# Settings: His-menin / biotin-MLL peptide binding; series mostly up to 126 µM
# How it was run: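 HTRF: His6-menin (200 nM) and biotin-MLL-w.t. peptide (80 nM) preincubated 15 min, then compounds 1 hr at ambient, before Eu-cryptate anti-His (3.5 nM) and streptavidin-XL665 (10 nM) for 1 h; 50 mM Tris-HCl pH 7.5, 50 mM NaCl, 1 mM DTT, BSA.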
# Potency is read from the fitted curve at half-maximal effect.
# Menin (Homo sapiens), sequence (O00255 whole entry, looked up): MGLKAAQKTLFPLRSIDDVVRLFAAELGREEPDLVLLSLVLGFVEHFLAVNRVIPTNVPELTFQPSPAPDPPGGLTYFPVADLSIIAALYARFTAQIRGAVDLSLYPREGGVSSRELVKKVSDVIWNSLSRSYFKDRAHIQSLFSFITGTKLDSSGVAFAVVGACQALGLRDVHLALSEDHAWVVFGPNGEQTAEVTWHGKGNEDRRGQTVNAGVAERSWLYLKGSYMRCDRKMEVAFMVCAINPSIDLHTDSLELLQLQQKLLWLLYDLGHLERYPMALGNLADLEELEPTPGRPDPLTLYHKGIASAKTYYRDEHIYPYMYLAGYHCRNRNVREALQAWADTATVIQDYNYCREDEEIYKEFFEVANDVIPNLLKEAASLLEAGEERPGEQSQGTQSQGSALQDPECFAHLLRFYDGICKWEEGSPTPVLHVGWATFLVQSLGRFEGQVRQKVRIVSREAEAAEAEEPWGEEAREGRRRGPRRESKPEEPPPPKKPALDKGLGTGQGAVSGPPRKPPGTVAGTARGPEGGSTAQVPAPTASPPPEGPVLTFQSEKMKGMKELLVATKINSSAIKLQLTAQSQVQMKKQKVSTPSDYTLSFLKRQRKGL
row,SMILES,Potency
1,COc1ccccc1NS(=O)(=O)c1cc(N2Cc3ccccc3C2=N)ccc1N1CCOCC1,89.1 µM (active)
2,O=c1c2ccccc2nc(N/N=C/c2c(O)ccc3ccccc23)n1O,inactive
3,O=[N+]([O-])CC(c1ccccc1)P(=O)(c1ccccc1)c1ccccc1 (centres undefined),inactive
4,CCCC(=O)NC(c1ccccc1Cl)c1ccc2cccnc2c1O (centres undefined),inactive
5,O=C(Nc1ccc(F)c(Cl)c1)c1cc(-c2ccco2)on1,inactive
6,Cc1nc2oc3c(NCC4CCCO4)ncnc3c2c2c1COC(C)(C)C2 (centres undefined),inactive
7,CCCNC(=O)c1ccc2c(=O)c(O)c(C)[nH]c2c1,inactive
8,O=C(N1CCOCC1)N1CCN(S(=O)(=O)c2ccc(Cl)cc2)CC1,inactive
9,Cc1ccc(Nc2nc(N)[nH]c(=O)c2N=O)cc1,inactive
10,CCc1ccc(CNC(=O)CCS(=O)(=O)Cc2ccccc2F)cc1,inactive
11,CC(CC(=O)Nc1nc2ccccc2[nH]1)n1ccnc1 (centres undefined),inactive
12,O=C(NCC1CCCO1)c1ccc(OC2CCN(C(=O)C3CC3)CC2)cc1 (centres undefined),inactive
13,CCN(CCn1cccn1)Cc1ccccc1OCC(O)CN1CCc2ccccc2C1 (centres undefined),inactive
14,Fc1ccccc1C1c2cccn2CCN1C(=S)Nc1ccc(Br)cc1 (centres undefined),inactive
15,O=C(CCN1CCN(c2ccc([N+](=O)[O-])cc2)CC1)c1ccc(Cl)cc1,inactive
16,COC(=O)Cc1c(C)nc2nc(-c3ccc(OC)cc3)[nH]n2c1=O,inactive
17,COCCn1c(C)c(C)c2c(NCCc3ccccc3)ncnc21,inactive

row,SMILES,Potency
1,COc1cc(OC)c2ccc(=O)oc2c1C(CCN1CCOCC1)c1ccc(N(C)C)cc1 (centres undefined),inactive
2,O=C1C(=O)c2ncccc2-c2cccnc21,inactive
3,O=C1Cc2ccccc2Sc2c(OCCN3CCCCC3)cccc21,inactive
4,Cc1ccc(/C=C2\SC(=S)N(CC(=O)Nc3ncc(Cc4ccccc4Cl)s3)C2=O)cc1,inactive
5,CCOC(=O)N1CCN(C(=O)c2oc3ccc(S(=O)(=O)N(CC)CC)cc3c2C)CC1,inactive
6,C=CCN(CC=C)S(=O)(=O)c1ccc(NC(=S)NC(=O)/C=C/c2cccc3ccccc23)cc1,inactive
7,CC(=O)N1CCCc2cc(S(=O)(=O)N3CCCC(C(=O)N4CCN(c5ccccc5)CC4)C3)ccc21 (centres undefined),inactive
8,O=C(NC(=S)Nc1nc(-c2ccc(Br)cc2)cs1)c1cccnc1,inactive
9,CCCOc1ccc(C(=O)NNC(=S)NC(=O)c2cc(-c3ccc(Cl)cc3)nc3ccccc23)cc1,inactive
10,CCC(C)C1NC(=O)C(CCNCS(=O)(=O)O)NC(=O)C(NC(=O)C(CCNCS(=O)(=O)O)NC(=O)C(NC(=O)C(CCNCS(=O)(=O)O)NC(=O)CCCCC(C)C)C(C)O)CCNC(=O)C(C(C)O)NC(=O)C(CCNCS(=O)(=O)O)NC(=O)C(CCNCS(=O)(=O)O)NC(=O)C(C(C)CC)NC1=O (centres undefined) ({Heptanoyl(6-Me)}-[ξDab(CH2SO3H)]T[ξDab(CH2SO3H)][Dab][ξDab(CH2SO3H)]II[ξDab(CH2SO3H)][ξDab(CH2SO3H)]T; lactam 4-C; configuration not given here),inactive
11,CCn1cnc2c1c(=O)n(CC(=O)O)c(=O)n2Cc1ccccc1,inactive
12,CCN1C(=O)c2ccccc2S(=O)(=O)c2ccc(C(=O)NCCCN(CC(C)C)CC(C)C)cc21,inactive
13,NC(=O)C1CCN(C2=C(Cl)C(=O)c3ccccc3C2=O)CC1,inactive
14,C[C@H](NC(=O)c1cc2c(cn1)[nH]c1ccccc12)C(=O)O,79.4 µM (active)
15,Cn1c(=O)n(C)c2cc3[nH]cnc3cc21,inactive
16,O=C(c1cc(F)c(F)cc1Cl)N1CCN(c2ncccn2)CC1,inactive
17,Cc1ccc(C(=O)Sc2cccccc2=O)cc1,inactive
